The whole screen tested about 290,000 compounds, of which about 27,000 (9.3%) were called active. For the sample, actives were picked, then their nearest neighbours and some compounds at random. A number with no mark means an inactive call. Cut-off read from the data, not from the text of the source: active = inhibition mostly above about 28% (no sharp cut-off); inactive = mostly below about 43%.
assay: A qHTS for Small Molecule Inhibitors of Shiga Toxin; details: Vero cells, Shiga toxin protein synthesis inhibition reporter; at 38.7 µM, active compounds read high; note: 0% is about no effect

| SMILES | inhibition |
| --- | --- |
| Cc1cc(C)cc(C(=O)OCC(=O)NCCNC(=O)COC(=O)c2cc(C)cc(C)c2)c1 | 22.3% |
| COc1ccc(-c2noc(CNC(=O)C(C)Oc3ccccc3)n2)cc1 (centres undefined) | 11.6% |
| O=C(CNc1cccc(S(=O)(=O)N2CCCCC2)c1)Nc1ccccc1F | -9.02% |
| CN(C)CCCn1c(=O)n(Cc2ccccc2)c(=O)c2c3c(sc21)CCCCC3 | -7.1% |
| CCOc1ccc(CNC(=O)C2CCCN(c3nnc(C)c4c(C)n(-c5ccccc5)nc34)C2)cc1 (centres undefined) | -7.91% |
| COc1ccc(-c2cc(C(=O)n3cnc4ccccc43)c3ccccc3n2)cc1 | 6.77% |
| O=CN1CCN(C2CC(=O)N(c3ccc4c(c3)OCO4)C2=O)CC1 (centres undefined) | 19.5% |
| O=C(O)Cc1sc(-c2ccccc2)nc1-c1cccs1 | 47.2% |
| O=S(=O)(c1ccc(Cl)s1)N1CCC2(CC1)OCCO2 | 6.74% |
| COc1ccc2cc(CCl)c(Cl)nc2c1 | 14.8% |
| COc1ccccc1NC(=O)C1CCCN(c2cc(C)nc3ncnn23)C1 (centres undefined) | 2.25% |
| CCOc1cccc(/C=N/N2C(=O)CSC2=S)c1O | 38% (active) |
| CCn1c(SCc2ccccc2)nc2cc(OC)c(OC)cc2c1=O | -6.05% |
| COc1ccccc1CN(C)C(=O)c1cc2ccccc2o1 | 5.75% |
| CCOc1ccc(NC(=O)CC2NCCNC2=O)cc1 (centres undefined) | 13.1% |
| COc1ccc(O[C@H]2C=C[C@@H](c3ccccc3)O[C@@H]2CO/N=C/C[C@@H]2C=C[C@H](OC(C)=O)[C@@H](COC(C)=O)O2)cc1 | 16.1% |
| Cc1ccc(S(=O)(=O)Nc2nc(C)cc(N/N=C/c3ccc(O)cc3)n2)cc1 | 9.39% |
| Cc1nc(C)c(-c2csc(NCCc3ccccc3)n2)s1 | 13.4% |
| CCCN1CCn2c3c(c4cc(Br)ccc42)CCCC31 (centres undefined) | 31.7% (active) |
| O=C(NCCOCc1ccc(Cl)cc1)c1ncn[nH]1 | 10.4% |
| COc1cccc(COc2ccc(N(C)S(=O)(=O)c3ccccc3)cc2)c1 | 26% |
| Cc1ccc(-n2nc3c(=O)n(C(C)C(=O)NCc4ccc5c(c4)OCO5)nc(C)c3c2C)cc1 (centres undefined) | -4.41% |
| CC(=O)Nc1ccc(S(=O)(=O)Oc2ccc(Br)cc2C(=S)N2CCOCC2)cc1 | -12.5% |
| O=C(CCN1CCN(C/C=C/c2ccccc2)CC1)Nc1ccccc1Cl | 2.18% |
| Cc1cc(NC(=O)c2ccccc2C)no1 | 55.6% (active) |

| SMILES | inhibition |
| --- | --- |
| Cc1nnc(NCCO)c2ccccc12 | 10.4% |
| Cn1c(=O)c2c(nc(NCCc3ccccc3)n2Cc2ccccc2)n(C)c1=O | -11.5% |
| COc1ccc(C)cc1NC(=O)CSc1nc(SC)ns1 | -10.7% |
| NS(=O)(=O)c1ccc(-c2ccc(/C=C3\SC(=O)NC3=O)o2)cc1 | -1.11% |
| O=c1o[nH]c(-c2ccccc2)c1N=Nc1c(F)cccc1Cl | -2.82% |
| CCOc1ccc(NC(=O)c2nc(SCC)ncc2Cl)cc1 | -3.26% |
| COc1ccc(C(=O)CC(=O)c2ccc(C)cc2)c(O)c1 | 5.12% |
| CSc1ccc(/C=N/NC(=O)c2cccc(Cl)c2)cc1 | 4.92% (active) |
| COc1ccc(CCNS(=O)(=O)c2cccc([N+](=O)[O-])c2)cc1 | -8.39% |
| N/C(=N\OC(=O)N1c2ccccc2Sc2ccccc21)c1ccc(Br)cc1 | -3.87% |
| CSc1ccc(/C=N\NC(=O)COc2ccc(Cl)cc2Br)cc1 | 59.9% |
| CCOc1ccc(-c2noc(CCC(=O)NC3CCCC3)n2)cc1OC | -7.65% |
| S=C(Nc1ccc(Cl)cc1Cl)N1CCCC1 | 88.2% (active) |
| CC(OC(=O)c1ccccc1OCc1ccc(Cl)cc1)C(N)=O (centres undefined) | -20.8% |
| CCOC(=O)c1ccccc1NC(=O)CSc1nc2ccccc2c(=O)[nH]1 | -5.65% |
| Cc1ccc(-c2csc(NC3OC(=O)c4ccccc43)n2)cc1 (centres undefined) | 30% (active) |
| Cc1cc(C)c2nc3nc(C)cc(C)c3c(N)c2c1 | 32.6% (active) |
| COc1ccccc1C1C(C(N)=O)=C(C)Nc2nc(CCCO)nn21 (centres undefined) | -12.2% |
| COC(=O)[C@@H](Cc1ccccc1)NC(=O)NCCc1ccccc1 | 15.6% |
| S=C(NCCc1ccccc1)NCC1CCCO1 (centres undefined) | 0% (active) |
| Cc1cccc2c1N(CCOc1ccccc1)C(=O)C2=O | -13.4% |
| CCc1ccc(OCC(=O)NCC(c2ccc(Cl)cc2)N2CCCCC2)cc1 (centres undefined) | -3.91% |
| C/C(=N\NC(=O)c1cc(-c2ccc(O)cc2)nc2ccccc12)c1cccnc1 | 6.02% |
| CN(CC(=O)N1CCN(c2ccccc2)CC1)S(=O)(=O)c1cccs1 | 63.8% (active) |
